Holding throughout (test): peptide microarray binding signal (635 nm), min-max normalized on array (fraction of array maximum); higher = stronger binding
What all share (details): peptide region: H2A 1-13

For assay [1], the target named is T1, HaloTag-ATRX ADD domain (163-292).
T1 chain: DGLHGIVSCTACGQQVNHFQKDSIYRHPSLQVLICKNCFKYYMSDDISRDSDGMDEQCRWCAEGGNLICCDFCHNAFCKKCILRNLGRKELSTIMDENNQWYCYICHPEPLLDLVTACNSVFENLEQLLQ
The method, then:
(§1)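 Histone 13-mer peptides were synthesized as cellulose conjugates with a C-terminal 20-atom PEG linker and printed in triplicate on nitrocellulose. The sequence given is the unmodified backbone; PTMs (Kme1/2/3, Kac, Sph/Tph, Rme/Rme2a/Rme2s, Rcit) are listed in the label and the 'peptide modifications' condition. Slides were probed at 4 °C for 1 h with biotin-labelled (HQ)5-HaloTag reader fusions (ATRX-ADD, ING2-PHD) then streptavidin-Alexa647, or with rabbit histone antibodies then anti-rabbit Alexa647. The mean 635 nm signal of the triplicate spots was scaled 0-1 between the lowest and highest values on each array.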

The target in assay [2] is HaloTag-ING2 PHD (mouse Ing2 200-280). The method, then:
as §1

The target of assay [3] is anti-H3K4me3 antibody ab8580. Here is the method: as §1
Assay [4] addresses anti-H3K9me3 antibody ab8898. Here is the method: as §1
Where [5] appears, read: peptide modifications: H2AK5ac H2AK9ac, binder concentration: 1:2,000 dilution.
Where [6] appears, read: peptide modifications: H2AK5ac H2AK9ac, binder concentration: 1:10,000 dilution.
Setting [7] is: peptide modifications: H2AR3cit H2AK5ac, binder concentration: 1:2,000 dilution.
Where [8] appears, read: peptide modifications: H2AR3cit H2AK5ac, binder concentration: 1:10,000 dilution.
The mark [9] stands for this setting: peptide modifications: H2AR3me1 H2AK5ac, binder concentration: 1:2,000 dilution.
[10] abbreviates: peptide modifications: H2AR3me1 H2AK5ac, binder concentration: 1:10,000 dilution.
The mark [11] stands for this setting: peptide modifications: H2AK5ac, binder concentration: 1:2,000 dilution.
Where [12] appears, read: peptide modifications: H2AK5ac, binder concentration: 1:10,000 dilution.
Setting [13] is: peptide modifications: H2AR3me2a, binder concentration: 1:2,000 dilution.
Setting [14] is: peptide modifications: H2AR3me2a, binder concentration: 1:10,000 dilution.
[15] abbreviates: binder concentration: 1:2,000 dilution.
[16] abbreviates: binder concentration: 1:10,000 dilution.
The mark [17] stands for this setting: peptide modifications: H2AK9ac, binder concentration: 1:2,000 dilution.
Where [18] appears, read: peptide modifications: H2AK9ac, binder concentration: 1:10,000 dilution.
Setting [19] is: peptide modifications: H2AR3me1, binder concentration: 1:2,000 dilution.
The mark [20] stands for this setting: peptide modifications: H2AR3me1, binder concentration: 1:10,000 dilution.
[21] abbreviates: peptide modifications: H2AR3cit, binder concentration: 1:2,000 dilution.
Setting [22] is: peptide modifications: H2AR3cit, binder concentration: 1:10,000 dilution.
[23] abbreviates: peptide modifications: H2AR3me2a H2AK5ac, binder concentration: 1:2,000 dilution.
Where [24] appears, read: peptide modifications: H2AR3me2a H2AK5ac, binder concentration: 1:10,000 dilution.

± gives the standard deviation.

As to SGRGKQGGKARAK [H2A 1-13 S G R G Kac Q G G Kac A R A K], the “peptide microarray binding signal” value in assay [1] (peptide modifications: H2AK5ac H2AK9ac, binder concentration: 50 nM) is 0.00382 ± 4.6e-05; in assay [1] (peptide modifications: H2AK5ac H2AK9ac, binder concentration: 500 nM), 0.00743 ± 0.00068; in assay [2] (peptide modifications: H2AK5ac H2AK9ac, binder concentration: 10 nM) it was 0.00281 ± 0.00011; in assay [2] (peptide modifications: H2AK5ac H2AK9ac, binder concentration: 100 nM), 0.00815 ± 0.00019; in assay [3] (setting [5]), 0.00109 ± 0.00019; in assay [3] (setting [6]), 0.000571. Further, the “peptide microarray binding signal” value was 0.000227 ± 4.1e-06 in assay [4] (setting [5]) and 0.000519 ± 5.6e-06 in assay [4] (setting [6]).
For SGRGKQGGKARAK [H2A 1-13 S G Rcit G Kac Q G G K A R A K], the “peptide microarray binding signal” value in assay [1] (peptide modifications: H2AR3cit H2AK5ac, binder concentration: 50 nM) stood at 0.00389 ± 0.00015; in assay [1] (peptide modifications: H2AR3cit H2AK5ac, binder concentration: 500 nM), 0.00481 ± 0.00026; in assay [2] (peptide modifications: H2AR3cit H2AK5ac, binder concentration: 10 nM) it was 0.00519 ± 0.00013; in assay [2] (peptide modifications: H2AR3cit H2AK5ac, binder concentration: 100 nM) it was 0.00567 ± 0.00026; in assay [3] (setting [7]), 0.001 ± 3.7e-05; in assay [3] (setting [8]), 0.0016. Also, the entries for the “peptide microarray binding signal” value in assay [4] (setting [7]) and in assay [4] (setting [8]) were 0.000634 ± 9.9e-06 and 0.0015 ± 4.4e-05, respectively.
Regarding SGRGKQGGKARAK [H2A 1-13 S G Rme G Kac Q G G K A R A K], the “peptide microarray binding signal” value in assay [1] (peptide modifications: H2AR3me1 H2AK5ac, binder concentration: 50 nM) stood at 0.00467 ± 0.00064; in assay [1] (peptide modifications: H2AR3me1 H2AK5ac, binder concentration: 500 nM) it was 0.00424 ± 0.00012; in assay [2] (peptide modifications: H2AR3me1 H2AK5ac, binder concentration: 10 nM), 0.002507 ± 1.4e-05; in assay [2] (peptide modifications: H2AR3me1 H2AK5ac, binder concentration: 100 nM), 0.00305 ± 0.00059; in assay [3] (setting [9]) it was 0.000434 ± 2.9e-05; in assay [3] (setting [10]), 0.000571. In addition, the “peptide microarray binding signal” value in assay [4] (setting [9]) turned out to be 0.000242 ± 6.7e-06; in assay [4] (setting [10]) it was 0.000634.
With SGRGKQGGKARAK [H2A 1-13 S G R G Kac Q G G K A R A K], the “peptide microarray binding signal” value in assay [1] (peptide modifications: H2AK5ac, binder concentration: 50 nM) is 0.00288 ± 4.3e-05; in assay [1] (peptide modifications: H2AK5ac, binder concentration: 500 nM) it was 0.0061 ± 0.00049; in assay [2] (peptide modifications: H2AK5ac, binder concentration: 10 nM), 0.00239 ± 2.4e-05; in assay [2] (peptide modifications: H2AK5ac, binder concentration: 100 nM), 0.005528 ± 4.3e-05; in assay [3] (setting [11]), 0.000378 ± 1e-05; in assay [3] (setting [12]) it was 0.000399. Further, the “peptide microarray binding signal” value in assay [4] (setting [11]) was 0.000227 ± 4.1e-06; in assay [4] (setting [12]), 0.000577 ± 6.2e-06.
As to SGRGKQGGKARAK [H2A 1-13 S G Rme2a G K Q G G K A R A K], the “peptide microarray binding signal” value in assay [1] (peptide modifications: H2AR3me2a, binder concentration: 50 nM) worked out at 0.005172 ± 5e-05; in assay [1] (peptide modifications: H2AR3me2a, binder concentration: 500 nM) it was 0.0126 ± 0.00024; in assay [2] (peptide modifications: H2AR3me2a, binder concentration: 10 nM), 0.00382 ± 0.0003; in assay [2] (peptide modifications: H2AR3me2a, binder concentration: 100 nM), 0.0113 ± 0.00033; in assay [3] (setting [13]) it was 0.00119 ± 9.3e-05; in assay [3] (setting [14]), 0.00143 ± 2.4e-05. For the same molecule, the “peptide microarray binding signal” value in assay [4] (setting [13]) turned out to be 0.000483 ± 1.2e-05; in assay [4] (setting [14]) it was 0.00075 ± 7.9e-06.
As to SGRGKQGGKARAK [H2A 1-13 S G R G K Q G G K A R A K], the “peptide microarray binding signal” value in assay [1] (binder concentration: 50 nM) came out at 0.00364 ± 0.00013; in assay [1] (binder concentration: 500 nM) it was 0.00819 ± 0.00076; in assay [2] (binder concentration: 10 nM) it was 0.00298 ± 3.3e-05; in assay [2] (binder concentration: 100 nM), 0.00446 ± 7.4e-05; in assay [3] (setting [15]), 0.00034 ± 6.1e-06; in assay [3] (setting [16]) it was 0.000571 ± 1.1e-05. Further, the “peptide microarray binding signal” value is 0.000242 ± 6.7e-06 in assay [4] (setting [15]) and 0.000404 ± 4.4e-06 in assay [4] (setting [16]).
Take SGRGKQGGKARAK [H2A 1-13 S G R G K Q G G Kac A R A K]: the “peptide microarray binding signal” value in assay [1] (peptide modifications: H2AK9ac, binder concentration: 50 nM) was determined as 0.00348 ± 0.0001; in assay [1] (peptide modifications: H2AK9ac, binder concentration: 500 nM), 0.00619 ± 0.00024; in assay [2] (peptide modifications: H2AK9ac, binder concentration: 10 nM), 0.00251 ± 0.00014; in assay [2] (peptide modifications: H2AK9ac, binder concentration: 100 nM), 0.00638 ± 0.00045; in assay [3] (setting [17]), 0.000547 ± 2.3e-05; in assay [3] (setting [18]) it was 0.000399. In addition, the “peptide microarray binding signal” value is 0.000227 in assay [4] (setting [17]) and 0.00075 ± 1.6e-05 in assay [4] (setting [18]).
On to SGRGKQGGKARAK [H2A 1-13 S G Rme G K Q G G K A R A K], for which the “peptide microarray binding signal” value in assay [1] (peptide modifications: H2AR3me1, binder concentration: 50 nM) was 0.00254 ± 4.9e-05; in assay [1] (peptide modifications: H2AR3me1, binder concentration: 500 nM) it was 0.005096 ± 3.3e-05; in assay [2] (peptide modifications: H2AR3me1, binder concentration: 10 nM) it was 0.00286 ± 0.00013; in assay [2] (peptide modifications: H2AR3me1, binder concentration: 100 nM) it was 0.004039 ± 3.4e-05; in assay [3] (setting [19]) it was 0.000491 ± 9.7e-06; in assay [3] (setting [20]), 0.000514 ± 5.5e-06. In addition, the “peptide microarray binding signal” value was determined as 0.000181 in assay [4] (setting [19]) and 0.000404 ± 8.8e-06 in assay [4] (setting [20]).
With SGRGKQGGKARAK [H2A 1-13 S G Rcit G K Q G G K A R A K], the “peptide microarray binding signal” value in assay [1] (peptide modifications: H2AR3cit, binder concentration: 50 nM) was 0.00257 ± 6.9e-05; in assay [1] (peptide modifications: H2AR3cit, binder concentration: 500 nM), 0.00614 ± 6.4e-05; in assay [2] (peptide modifications: H2AR3cit, binder concentration: 10 nM), 0.00137 ± 3.3e-05; in assay [2] (peptide modifications: H2AR3cit, binder concentration: 100 nM), 0.00262 ± 0.0002; in assay [3] (setting [21]), 0.000245 ± 2.6e-06; in assay [3] (setting [22]), 0.000514 ± 5.5e-06. The “peptide microarray binding signal” value in assay [4] (setting [21]) was found to be 0.000181; in assay [4] (setting [22]) it was 0.000404 ± 4.4e-06.
For the molecule SGRGKQGGKARAK [H2A 1-13 S G Rme2a G Kac Q G G K A R A K], the “peptide microarray binding signal” value amounted to 0.00354 ± 0.00011 in assay [1] (peptide modifications: H2AR3me2a H2AK5ac, binder concentration: 50 nM); 0.00657 ± 0.00029 in assay [1] (peptide modifications: H2AR3me2a H2AK5ac, binder concentration: 500 nM); 0.00352 ± 5e-05 in assay [2] (peptide modifications: H2AR3me2a H2AK5ac, binder concentration: 10 nM); 0.00454 ± 0.00022 in assay [2] (peptide modifications: H2AR3me2a H2AK5ac, binder concentration: 100 nM); 0.0005474 ± 5.3e-06 in assay [3] (setting [23]); 0.00137 ± 1.3e-05 in assay [3] (setting [24]). The “peptide microarray binding signal” value in assay [4] (setting [23]) was 0.000468 ± 9e-06; in assay [4] (setting [24]) it was 0.00104 ± 1.1e-05.

Source of the values: the supplement of paper PMC4022240.
